PubChem BioAssay AID1053 (University of Pittsburgh Molecular Library Screening Center, 2008)
Several values for one entry are separate records, joined by “and”; a condition that tells them apart may be missing. Equal entries are not always repeated. Activity calls are given as the source filed them. The rule behind the calls is not given here.

Each compound was assayed against Serine/threonine-protein kinase PLK1 (Homo sapiens) (UniProt P53350) (assay: Plk1 polo box domain binding inhibitors, SAR follow-up, biochemical, fluorescence polarization, purchased analogs (AID 1053)). Conditions: Plk1 PBD fluorescence polarization peptide binding; at 20 µM; stronger effect = higher value.
Serine/threonine-protein kinase PLK1 (Homo sapiens), sequence (P53350 whole entry, looked up, the tested form may be a part): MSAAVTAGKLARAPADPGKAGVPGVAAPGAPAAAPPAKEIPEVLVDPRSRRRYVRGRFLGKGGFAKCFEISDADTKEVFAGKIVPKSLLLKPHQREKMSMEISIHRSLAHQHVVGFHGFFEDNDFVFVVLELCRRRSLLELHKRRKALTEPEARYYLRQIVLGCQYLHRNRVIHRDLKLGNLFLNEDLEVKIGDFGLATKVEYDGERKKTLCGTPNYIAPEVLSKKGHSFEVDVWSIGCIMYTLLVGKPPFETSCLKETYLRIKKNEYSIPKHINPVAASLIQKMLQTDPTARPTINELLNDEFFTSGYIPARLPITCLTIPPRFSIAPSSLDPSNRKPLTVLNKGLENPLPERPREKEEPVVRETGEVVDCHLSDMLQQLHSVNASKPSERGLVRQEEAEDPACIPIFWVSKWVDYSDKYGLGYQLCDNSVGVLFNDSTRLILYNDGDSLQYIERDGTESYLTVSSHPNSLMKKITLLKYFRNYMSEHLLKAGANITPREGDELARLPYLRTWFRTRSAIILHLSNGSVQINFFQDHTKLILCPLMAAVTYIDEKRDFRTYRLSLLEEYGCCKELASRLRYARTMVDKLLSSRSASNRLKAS

inhibition, inactive:
COc1ccc(-c2nnc3[nH]c(=O)n(C)c(=O)c3n2)cc1 -45.9% and -39.6%
CC(=O)N(CN1C(=O)c2ccccc2C1=O)c1ccc(C)c(Cl)c1 -39.1%
CCn1nc(-c2ccc(OC)cc2)nc2c(=O)n(C)c(=O)nc1-2 28%
Cc1ccc(C(=O)CN2C=CC(=C(O)NCc3ccccc3)C=C2)cc1 -52.1%
COc1ccccc1N(/N=C1\Sc2ccccc2C1=O)C(C)=O 6.58%
CCn1c(N/C(O)=C/C(O)(C(F)(F)F)C(F)(F)F)nc2ccccc21 -49.9%
Cn1c(=O)[nH]c2nnc(-c3ccccc3)nc2c1=O -31%
CCOC(=O)c1ccc(NC(=O)C23CC4CC(CC(C4)C2)C3)cc1 -35.4%
CC(=O)N(CN1C(=O)c2ccccc2C1=O)c1ccc(F)cc1 -46.9%
CC(=O)N(/N=C1\Sc2ccccc2C1=O)c1ccccc1[N+](=O)[O-] 32%
CCOC(=O)c1ccc(N=Cc2c(O)n(Cc3ccccc3Cl)c(=O)[nH]c2=O)cc1 -73.2%
CC(=O)N(CN1C(=O)c2cccc([N+](=O)[O-])c2C1=O)c1ccc2c(c1)oc1ccccc12 -35.9%
CC(=O)N(/C=C1\Sc2ccccc2C1=O)c1ccc(I)cc1 -16.1%
CCOC(=O)c1ccc(N=Cc2c(O)n(-c3ccc(C)cc3)c(=O)[nH]c2=O)cc1 -22.9%
CC(=O)N(/C=C1\Sc2ccccc2C1=O)c1cccc(C)c1 -111%
CCn1nc(-c2ccc(C(=O)OC)cc2)nc2c(=O)n(C)c(=O)nc1-2 -9.29%
CC(=O)N(CN1C(=O)c2ccccc2C1=O)c1ccc2ccccc2c1 -49.2%
O=c1[nH]c(=O)c2nc(-c3ccc(Cl)cc3)cnc2[nH]1 -45.5%
Cn1nc(-c2ccc([N+](=O)[O-])cc2)nc2c(=O)n(C)c(=O)nc1-2 31.6%
CC(=O)N(CN1C(=O)c2ccccc2C1=O)c1ccc(I)cc1 -50.3% and -70.1%
CCCCCCC(=O)N(CN1C(=O)c2ccccc2C1=O)c1ccccc1OC -57.6%
CCOC(=O)N1CCN(c2cc3nccnc3cc2F)CC1 -52.1%
CC(=O)N(/C=C1\Sc2ccccc2C1=O)c1ccc(C)c(C)c1 -217%
COc1ccccc1N(CN1C(=O)c2ccc([N+](=O)[O-])cc2C1=O)C(C)=O -55.2%
CCn1nc(-c2ccc(C(F)(F)F)cc2)nc2c(=O)n(C)c(=O)nc1-2 10.8%
CC(=O)N(CN1C(=O)c2ccc(Br)cc2C1=O)c1ccc(Cl)cc1 -43%
Cn1c(=O)[nH]c(=O)c2nc(-c3ccccc3)c(-c3ccccc3)nc21 -33.3%
Cn1c(=O)c2nc(-c3ccccc3)c(=O)[nH]c2n(C)c1=O -31.3%
CCCCCOC(=O)c1ccc(NC(=O)c2ccc([N+](=O)[O-])cc2)cc1 28.2%
COc1ccc(N(CN2C(=O)c3ccccc3C2=O)C(C)=O)cc1 -43.9% and -51.6%
CC(=O)Oc1ccccc1N(/C=C1\Sc2ccccc2C1=O)C(C)=O -254% and -278%
CCOC(=O)c1ccc(N=Cc2c(O)n(Cc3cccs3)c(=O)[nH]c2=O)cc1 -25.6%
CCOC(=O)c1ccc(NC(=O)c2cc3ccccc3oc2=O)cc1 -10.3%
CCn1nc(-c2ccc(C)cc2)nc2c(=O)n(C)c(=O)nc1-2 16.7%
CCOC(=O)c1ccc(NC(=O)c2cncc(Br)c2)cc1 -31.4%
CCOC(=O)c1ccc(N=Cc2c(O)n(-c3cccc(OC)c3)c(=O)[nH]c2=O)cc1 -40.6%
CC(=O)N(CN1C(=O)c2ccccc2C1=O)c1cccc(F)c1 -51.8%
